Assay outcomes (PubChem BioAssay)
Tb PYK inh: T. brucei pyruvate kinase inhibition; Q57TT1; TbPYK enzyme, Kinase-Glo Plus ATP luminescence, 45 min; AID 624173; Potency, µM (highest dose often 76.8 µM), actives largely listed as inhibitors; 410,000 compounds, 0.12% hits; further: nearly all actives have a fitted effect of over 50% in size
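Assay buffer: 50 mM TEA pH 7.2, 100 mM KCl, 10 mM MgCl2, 0.05% BSA, 0.01% Tween-20. Pyruvate kinase from T. brucei plus substrate met compound, then ADP (130 uM final). Luminescence was read post 45 min RT.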
Shiga toxin inh: Shiga toxin inhibition; AID 2315; inhibition, % at 38.7 µM; Vero cells, Shiga toxin protein synthesis inhibition reporter; 290,000 compounds, 9.2% hits; in the data active means inhibition mostly above about 28%, no sharp cut-off; inactive means mostly below about 43%
FBPA Giardia inh: Giardia lamblia aldolase inhibition. A8B2U2. purified Giardia FBPA. Potency, µM (titrated, usually from 59.6 µM), actives largely listed as inhibitors. 290,000 compounds, 0.71% hits. AID 2451; further: nearly all actives have a fitted effect of over 55% in size
Target sequence (A8B2U2 whole entry, looked up): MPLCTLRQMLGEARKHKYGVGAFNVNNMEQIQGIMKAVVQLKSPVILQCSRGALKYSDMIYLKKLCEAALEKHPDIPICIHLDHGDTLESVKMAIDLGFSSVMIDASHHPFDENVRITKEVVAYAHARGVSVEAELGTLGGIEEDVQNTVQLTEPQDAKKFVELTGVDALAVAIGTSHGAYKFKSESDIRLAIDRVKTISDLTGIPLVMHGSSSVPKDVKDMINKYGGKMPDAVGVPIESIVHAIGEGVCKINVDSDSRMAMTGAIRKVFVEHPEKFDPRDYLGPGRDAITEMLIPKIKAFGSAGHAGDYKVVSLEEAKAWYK
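Giardia FBPA (40 nM reagent) was preincubated 10 min at RT with compound (up to 57.5 uM final), then substrate plus GAPDH/TPI/NAD/arsenate coupling system with diaphorase/resazurin was added; resorufin fluorescence (525/598 nm) was read after 20 min.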
Cycloheximide cs: counter-screen hit for Shiga toxin inhibitors, cycloheximide; 300,000 compounds, 12% hits; max response, %; cell reporter, cycloheximide protein synthesis inhibition counterscreen; in the data active means max response mostly above about 13%, no sharp cut-off; inactive means mostly below about 14%; further: read at 38.3 µM for the half of the compounds with a filed dose
Sm TGR inh: inhibitors of Schistosoma mansoni thioredoxin glutathione reductase; purified TGR, DTNB reduction, TNB absorbance 405 nm; Potency, µM (doses to about 114 µM), most hits filed as inhibitors; 360,000 compounds, 3% hits; further: nearly all actives have a fitted effect of over 60% in size
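Kinetic colorimetric format: TGR-catalysed, NADPH-driven DTNB reduction monitored via TNB absorbance. Enzyme dispensed at 20 nM; compound exposure 15 min at room temperature before reaction start.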
LmPK inhibitor: LmPK (Leishmania mexicana) enzyme inhibition; 290,000 compounds, 0.37% hits; AID 1721; Potency, µM (top dose mostly 57.5 µM), hits mostly inhibitors; purified LmPK, Kinase-Glo ATP luminescence, 1 h
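Screened at intermediate enzyme activity to detect both inhibitors and activators: LmPK at 0.1 nM, with a 0.5 nM enzyme column as activation reference. PEP 0.5 mM, ADP 0.1 mM; ATP detected by luminescence after 1 h.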
Of the large screens only hits and unclear results are named; the others gave an inactive call. Many of the other results were omitted from the sample, so hits are more common in it than they were. Unless noted, the call rests on the fitted dose curve; in most records, active means well fitted curve in the direction sought with a large enough effect; inconclusive means small, poorly fitted or top-dose-only effect, or another doubt; inactive means no such curve, though single readings can be large; an effect the other way counts as inactive or inconclusive.

Cc1cc(C(=O)OCC(=O)NCc2cccs2)ccc1[N+](=O)[O-]	none (no result: Shiga toxin inh, FBPA Giardia inh, Cycloheximide cs, Sm TGR inh, LmPK inhibitor)
CCC(C)(C)C1CCC2(CC1)NC(=O)N(CC(=O)N(C)Cc1ccc3c(c1)OCCO3)C2=O (stereo not drawn)	none (no result: Shiga toxin inh, FBPA Giardia inh, Cycloheximide cs, LmPK inhibitor)
N#C/C(=C\c1ccc(-c2ccccc2[N+](=O)[O-])o1)C(N)=O	FBPA Giardia inh inconclusive, Sm TGR inh inconclusive
C(=N\Nc1nc2ccccc2[nH]1)/c1c[nH]c2ccccc12	Shiga toxin inh 67, Cycloheximide cs 54
CN(C)c1ccc(N2C(=O)CC(Sc3ccccc3C(=O)O)C2=O)cc1 (stereo not drawn)	Sm TGR inh 28µM
COc1cccc(OCCCn2cc(/C=C3/C(=N)N4C=C(C)SC4=NC3=O)c3ccccc32)c1	Shiga toxin inh 50, Cycloheximide cs 19
Cc1ccc(CN(Cc2cccnc2)C(=O)CN2C(=O)COc3ccccc32)o1	Tb PYK inh inconclusive, Sm TGR inh 10µM
CCN(CC)S(=O)(=O)c1cccc2cccnc12	none (no result: Tb PYK inh)
O=C(O)c1ccccc1SC1CC(=O)N(c2ccc3c(c2)OCO3)C1=O (stereo not drawn)	Sm TGR inh 2.2µM
CN(C)S(=O)(=O)c1cccc(NC(=S)NCc2ccco2)c1	FBPA Giardia inh inconclusive, Sm TGR inh 35µM
O=C(Nc1ccc(Cl)cc1)N1CCC(CN2CCCCCC2)CC1	Sm TGR inh inconclusive (no result: Shiga toxin inh, FBPA Giardia inh, Cycloheximide cs, LmPK inhibitor)
O=C(c1ccc2c3c(cccc13)CC2)C1CCCN(C(=O)c2ccc(=O)[nH]c2)C1 (stereo not drawn)	Sm TGR inh 40µM
CCC(C)c1ccc(OCC(=O)Nc2ccc(CN3CCOCC3)cc2)cc1 (stereo not drawn)	none (no result: FBPA Giardia inh)
O=C(CSc1nnc2c(n1)[nH]c1ccccc12)NCc1ccccc1F	none
CCc1nnc(NC(=O)CSc2nc(C)cc(C)c2C#N)s1	Cycloheximide cs 15.3
CCCCNC(=O)C1(C)CCC(=O)N1C1CC1 (stereo not drawn)	none (no result: Shiga toxin inh, FBPA Giardia inh, Cycloheximide cs, Sm TGR inh, LmPK inhibitor)
CN(Cc1ccccc1)C(=O)COC(=O)c1ccc(Cl)c(N)c1	Shiga toxin inh 67, Cycloheximide cs 51
Cc1cccc(NC(=O)/C=C/c2cccs2)n1	Shiga toxin inh 40, Cycloheximide cs 33, LmPK inhibitor inconclusive
COCC(=O)OCC(=O)Nc1cc(C)c(C)cc1[N+](=O)[O-]	Cycloheximide cs 15.5
Cc1ccnc(-n2c(C)nc3ccccc3c2=O)c1	Cycloheximide cs 12
Cc1ccc(CN2CCc3nc(SCC(=O)Nc4cccc(C)c4C)[nH]c(=O)c3C2)cc1	none (no result: Shiga toxin inh, FBPA Giardia inh, Cycloheximide cs, LmPK inhibitor)
CC(C)=N/N=c1\scc(C)n1Cc1ccco1	none
Cc1ccc2nc(NC(=O)c3ccc(Cn4cc(Cl)cn4)o3)sc2c1	Cycloheximide cs 33
Cc1ccc(Nc2cccc(C(F)(F)F)c2)nn1	none (no result: Shiga toxin inh, FBPA Giardia inh, Cycloheximide cs, Sm TGR inh, LmPK inhibitor)
COc1ccc(CC(=O)Nc2cccc(-c3nnc(-c4ccccc4)o3)c2)cc1OC	Shiga toxin inh 96, Cycloheximide cs 49
CS(=O)(=O)NCc1ccccc1Br	none (no result: Tb PYK inh, Shiga toxin inh, FBPA Giardia inh, Cycloheximide cs, LmPK inhibitor)
O=[N+]([O-])c1ccc(Cl)c(S(=O)(=O)NCCc2ccccn2)c1	none (no result: Shiga toxin inh, FBPA Giardia inh, Cycloheximide cs, Sm TGR inh, LmPK inhibitor)
Cn1/c(=N/NC(=O)c2ccccc2F)sc2ccccc21	Shiga toxin inh 79, Cycloheximide cs 35
Cc1ccc2oc(-c3cc(NC(=O)/C=C/c4ccco4)ccc3Cl)nc2c1	Sm TGR inh inconclusive (no result: Shiga toxin inh, FBPA Giardia inh, Cycloheximide cs, LmPK inhibitor)
CNS(=O)(=O)c1ccc2nc(NC(=O)/C=C/c3ccco3)sc2c1	Sm TGR inh 22.4µM
CCOc1ccc(CNC(=O)c2cc3ccccn3n2)cc1	none (no result: Shiga toxin inh, FBPA Giardia inh, Cycloheximide cs, LmPK inhibitor)
CCC(=O)Nc1ccc2nc(SCCOc3ccc(C)cc3)sc2c1	none (no result: Shiga toxin inh, FBPA Giardia inh, Cycloheximide cs, LmPK inhibitor)
Nc1nc(Nc2ccc(Cl)cc2)nc2ccccc12	Cycloheximide cs 30, LmPK inhibitor 18µM
Cc1cccc(CNc2cc(-c3ccoc3)ncn2)c1	none (no result: Tb PYK inh, Shiga toxin inh, Cycloheximide cs, Sm TGR inh, LmPK inhibitor)
COc1ccccc1-c1cnn2c(NCCc3ccccc3)cc(C)nc12	Shiga toxin inh 75, Cycloheximide cs 34
CSc1ccccc1NC(=O)COc1ccc(Cl)cc1Cl	Shiga toxin inh 43, Cycloheximide cs 17
CCOc1ccc(NC(=O)c2nc(S(=O)(=O)Cc3ccccc3F)ncc2Cl)cc1	Sm TGR inh 7.1µM (no result: FBPA Giardia inh, LmPK inhibitor)
Cc1ccc(-c2ccccc2)n1-c1ccc(C(=O)O)cc1	Cycloheximide cs 14.7, Sm TGR inh 50.1µM
COc1ccccc1Nc1nc(N)nc(-c2oc3ccccc3c2C)n1	none (no result: Tb PYK inh)
